Laboratory results as given in PubChem BioAssay (NCI).
The panel holds about 79,000 compounds, 15% with a hit somewhere; the sample as a whole holds those more often. Rule as the data show it: active = growth inhibition above about 70%; inactive = the rest.

Tests used:
[1] = NCI Yeast Anticancer Drug Screen. Data for the rad50 strain (AID 155);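 also: 0% = growth of vehicle-only cultures of the same strain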; conditions: S. cerevisiae rad50 strain growth inhibition; at 50.0 µM; stronger effect = higher value
How it was run: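 Inhibition values express reduced yeast growth in compound-treated cultures relative to vehicle-treated controls.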

[2] = NCI Yeast Anticancer Drug Screen. Data for the mec2-1 strain (AID 157); conditions: S. cerevisiae mec2-1 strain, at 50.0 µM, stronger effect = higher value
How it was run: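 Mutant yeast (mec2-1) grown with compound; growth inhibition relative to vehicle control reported.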

[3] = NCI Yeast Anticancer Drug Screen. Data for the sgs1 mgt1 strain (AID 161);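 also: 0% = growth of cultures given vehicle only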; conditions: S. cerevisiae sgs1 mgt1 strain, at 50.0 µM, stronger effect = higher value
How it was run: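 Compounds are added to genetically altered yeast, and growth is compared with cultures given vehicle alone to give percent inhibition.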

[4] = NCI Yeast Anticancer Drug Screen. Data for the cln2 rad14 strain (AID 165);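 also: 0% = growth equal to vehicle treated cultures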; conditions: S. cerevisiae cln2 rad14 strain, at 50.0 µM, stronger effect = higher value
How it was run: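 Readout is yeast growth inhibition versus vehicle-treated controls, using a strain with cln2 and rad14 alterations exposed to compound.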

[5] = NCI Yeast Anticancer Drug Screen. Data for the bub3 strain (AID 167); conditions: S. cerevisiae bub3 mutant strain, at 50.0 µM, stronger effect = higher value
How it was run: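 Steps: expose the mutant yeast strain to compound; grow alongside vehicle-treated cultures; measure growth; express inhibition against the vehicle cultures.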

[6] = NCI Yeast Anticancer Drug Screen. Data for the mlh1 rad18 strain (AID 175); conditions: S. cerevisiae mlh1 rad18 strain growth inhibition; at 50.0 µM; stronger effect = higher value
How it was run: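 Genetically defined yeast (DNA repair-deficient) exposed to compounds; growth inhibition determined relative to vehicle.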

Measured: growth inhibition

CC(O)C(N=Cc1ccccc1[O-])C(=O)[O-].CC(O)C(N=Cc1ccccc1[O-])C(=O)[O-].[Co+2] (stereo not given)
inactive: [1] -7% | [2] -2.05% | [3] -16.6% | [4] 4.4% | [5] 7.65% | [6] -25.9%

Cc1ccc(S(=O)(=O)OC2C3OC(C)(C)OC3OC2C(c2cc(O)c3c(c2O)C(=O)c2ccccc2C3=O)c2cc(O)c3c(c2O)C(=O)c2ccccc2C3=O)cc1 (stereo not given)
inactive: [1] -35.5% | [2] -25.6% | [3] -11.6% | [4] -5% | [5] -8.2% | [6] -25.1%

O=C(C[n+]1csc2ccccc21)c1ccc(I)cc1
inactive: [1] -15.3% | [2] -0.65% | [3] -9.15% | [4] -12.8% | [5] -4.8% | [6] 20.4%

CCCCCCSCCO
inactive: [1] -13.2% | [2] -35% | [3] -11.9% | [4] 23.6% | [5] -30.9% | [6] 2.55%

Oc1ccc2nccnc2c1
inactive: [1] 10.1% | [2] 1.6% | [3] 10.2% | [4] -1.6% | [5] 3.6% | [6] 13.1%

CC(=O)Nc1ccc2nc(C)cc(Cl)c2c1
inactive: [1] 25.5% | [2] -3.45% | [3] 9.4% | [4] -8.8% | [5] 6.55% | [6] 4.35%

CCN(CC)CCOC(=O)c1ccc(N=Nc2ccc(O)cc2)cc1
inactive: [1] 7.25% | [2] -0.8% | [3] -17.9% | [4] -6.25% | [5] 1% | [6] -5.7%

CCc1nc(N)nc(-c2nc(N)nc(CC)c2C)c1C
inactive: [1] 10.8% | [2] -2.4% | [3] -8.4% | [4] -7.8% | [5] -29.4% | [6] 15.8%

O=C(O)c1cccc(S(=O)(=O)NCCO)c1
inactive: [1] -11.3% | [2] -8.25% | [3] -20.8% | [4] -1.9% | [5] -36.1% | [6] 8.5%

CCCCC(CC)C1OCCS1 (stereo not given)
inactive: [1] 5.95% | [2] -24.4% | [3] -4.3% | [4] 1.9% | [5] -17% | [6] -10%

COC(=O)c1cc(=O)c2c(=O)[nH]c(=O)[nH]c2[nH]1
inactive: [1] -3.65% | [2] -1.25% | [3] 2% | [4] -26.8% | [5] -8.6% | [6] 3.65%

CN(C)CCn1cnc2sc3ccccc3c21
inactive: [1] -8.35% | [2] -15.5% | [3] -23.8% | [4] 24% | [5] -6.35% | [6] -23.8%

N#CCCCCC12C3C(=O)N(c4ccccc4)C(=O)C3ON1O[C@@H]1C(=O)N(c3ccccc3)C(=O)[C@@H]12 (stereo not given in full)
inactive: [1] 43.4% | [2] 19.3% | [3] 26.7% | [4] 49.9% | [5] 33.5% | [6] 44.4%

O=C(Nc1ccc(F)cc1)C(=O)C(C1OC(=O)c2ccccc21)[N+](=O)[O-] (stereo not given)
inactive: [1] 14.9% | [2] 6.15% | [3] 8.7% | [4] 14.1% | [5] 10.8% | [6] 15.8%

CCc1cccc(CC)c1NC(=O)c1ccccc1Br
inactive: [1] 2.5% | [2] 1.85% | [3] 15.7% | [4] 16.3% | [5] -0.05% | [6] 21.2%

Cc1ccc(S(=O)(=O)c2ccc(O)c(C)c2)c(O)c1 (tested in a mixture with another compound)
inactive: [1] 36.6% | [2] 22.9% | [3] 35.3% | [4] 45.6% | [5] 33.4% | [6] 50.2%

COc1ccc(N=C(C)C2C(=O)c3ccccc3C2=O)cc1
inactive: [1] 44% | [2] -21.9% | [3] -10.2% | [4] 13.7% | [5] 16.6% | [6] -30.7%

CC1=NN(C(=O)c2ccncc2)C(=O)C1N=Nc1ccc(F)cc1 (stereo not given)
inactive: [1] -4.65% | [2] -10.2% | [3] -7.65% | [4] -5.2% | [5] -7.15% | [6] -4.9%

O=C(NC1C(=O)NNC1c1cccc([N+](=O)[O-])c1)c1ccccc1 (stereo not given)
inactive: [1] -37.5% | [2] -26.1% | [3] 2.85% | [4] -10.6% | [5] 11.9% | [6] 0.55%

COCCNC(=O)C(C)O (stereo not given)
inactive: [1] 1.7% | [2] 3.95% | [3] -4.9% | [4] 19.2% | [5] 17.1% | [6] 6.15%
